In PubChem BioAssay (NCATS):
Records with an inconclusive call do not appear. Unmarked numbers belong to inactive results. Calls come from the whole dose curve; as a rule, active = well fitted inhibition curve with a large enough effect; inconclusive = small, poorly fitted or top-dose-only effect; inactive = flat fitted curve, though single readings scatter.

What follows are compounds tested against Lysine-specific demethylase 5B (Homo sapiens) (UniProt Q9UGL1) (assay: Optimization screen for KDM5B Histone Demethylases FDH coupled qHTS against the LOPAC library (AID 1347166; note: 0% is about no effect)). Details: KDM5B demethylation, FDH-coupled NADH fluorescence (FDH is formaldehyde dehydrogenase); series mostly up to 57.5 µM; activity, negative = inhibition: at the top concentration.
Lysine-specific demethylase 5B (Homo sapiens), sequence (Q9UGL1 whole entry, looked up): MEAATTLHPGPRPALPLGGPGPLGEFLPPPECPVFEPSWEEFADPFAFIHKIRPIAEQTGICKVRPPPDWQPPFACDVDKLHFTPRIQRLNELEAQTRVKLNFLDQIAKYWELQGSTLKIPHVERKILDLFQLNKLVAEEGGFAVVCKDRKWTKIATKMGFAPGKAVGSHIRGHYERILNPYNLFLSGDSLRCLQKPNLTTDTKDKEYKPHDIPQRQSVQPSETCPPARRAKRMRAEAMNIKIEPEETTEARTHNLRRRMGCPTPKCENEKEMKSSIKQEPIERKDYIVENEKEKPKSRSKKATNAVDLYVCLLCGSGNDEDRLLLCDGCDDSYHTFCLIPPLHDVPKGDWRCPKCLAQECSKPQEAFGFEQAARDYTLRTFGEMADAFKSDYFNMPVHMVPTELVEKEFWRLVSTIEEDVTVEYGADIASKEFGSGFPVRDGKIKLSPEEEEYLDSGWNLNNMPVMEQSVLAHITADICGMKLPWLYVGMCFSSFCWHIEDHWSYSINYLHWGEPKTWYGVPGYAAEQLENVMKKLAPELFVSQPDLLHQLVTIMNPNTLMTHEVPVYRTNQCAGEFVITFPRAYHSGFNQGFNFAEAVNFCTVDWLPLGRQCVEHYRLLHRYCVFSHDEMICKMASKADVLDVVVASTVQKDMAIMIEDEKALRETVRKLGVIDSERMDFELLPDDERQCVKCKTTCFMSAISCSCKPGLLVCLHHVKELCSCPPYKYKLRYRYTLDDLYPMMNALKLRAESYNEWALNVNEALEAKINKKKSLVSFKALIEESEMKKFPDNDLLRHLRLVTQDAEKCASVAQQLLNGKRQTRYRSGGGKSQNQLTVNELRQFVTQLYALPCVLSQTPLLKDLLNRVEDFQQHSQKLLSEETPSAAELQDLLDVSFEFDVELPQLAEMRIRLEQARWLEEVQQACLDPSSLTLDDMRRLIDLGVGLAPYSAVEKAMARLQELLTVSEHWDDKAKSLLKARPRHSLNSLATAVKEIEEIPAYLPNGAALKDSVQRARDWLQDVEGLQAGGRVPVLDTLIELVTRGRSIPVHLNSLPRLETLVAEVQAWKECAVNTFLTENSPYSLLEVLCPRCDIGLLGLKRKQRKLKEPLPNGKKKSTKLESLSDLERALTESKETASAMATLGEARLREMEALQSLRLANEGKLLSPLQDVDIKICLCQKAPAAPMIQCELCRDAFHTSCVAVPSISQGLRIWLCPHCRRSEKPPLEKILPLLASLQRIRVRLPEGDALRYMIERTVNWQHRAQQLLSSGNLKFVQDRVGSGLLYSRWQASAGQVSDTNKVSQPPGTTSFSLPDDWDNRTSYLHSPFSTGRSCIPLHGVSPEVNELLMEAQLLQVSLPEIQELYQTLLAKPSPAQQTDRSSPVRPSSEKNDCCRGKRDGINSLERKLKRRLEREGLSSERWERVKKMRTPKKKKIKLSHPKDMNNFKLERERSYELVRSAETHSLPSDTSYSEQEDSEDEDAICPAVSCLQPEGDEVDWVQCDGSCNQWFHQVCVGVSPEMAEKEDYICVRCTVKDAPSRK
Outline: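 KDM5BDeltaAP (200nM final) preincubated 10 min with compound, then 12.5uM H3K4Me3, 25uM a-ketoglutarate, ascorbate, Fe(II), NAD+ and FDH added; 50mM HEPES pH 7.5, 0.01% Tween-20. NADH fluorescence (340/450 nm) change over 30 min, room temperature.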
`NCCNC(=O)c1ncsc1-c1cccc(F)c1` was tested, and the “activity, negative = inhibition” value was -10.8%. `NCCCCC(=O)O` was tested, and the “activity, negative = inhibition” value was -1.05%. For `CN1CCc2cc(NC(=O)Nc3cccnc3)ccc21`, the “activity, negative = inhibition” value was -7.1%. `O=C(O)CC1CCCc2ccccc2C1O` (stereo unspecified) was tested, and the “activity, negative = inhibition” value was -7.02%. In the case of `Cc1ccc(C(=O)O[C@H](C(=O)O)[C@@H](OC(=O)c2ccc(C)cc2)C(=O)O)cc1` (tested in a mixture with another compound), the “activity, negative = inhibition” value is reported as -0.0653%. `CN(C)c1ccc(/C=C2\C(=O)Nc3ccccc32)cc1` was tested, and the “activity, negative = inhibition” value was -11.8%. `COc1ccc(NC(=O)/C=C/c2ccc(Cl)cc2)cc1` was tested, and the “activity, negative = inhibition” value was 6.19%. `CN1CCc2cccc3c2C1Cc1ccc(O)c(O)c1-3` (stereo unspecified) was tested, and the “activity, negative = inhibition” value was -26.9%. For `O=C(O)CNC(=O)C(CS)Cc1ccccc1` (stereo unspecified), the “activity, negative = inhibition” value was 1.94%. With `O=C(O)[C@@H]1C[C@@H](C(=O)O)N1` the “activity, negative = inhibition” value was 2.49%. In the case of `COc1cccc(OC)c1OCCNCC1COc2ccccc2O1` (stereo unspecified), the “activity, negative = inhibition” value is reported as -1.6%. `CN1[C@@H](CC(=O)c2ccccc2)CCC[C@H]1C[C@H](O)c1ccccc1` was tested, and the “activity, negative = inhibition” value was -3.01%. With `O=C(O)CCCC[C@@H]1CCSS1` the “activity, negative = inhibition” value was 7.34%. With `N#C/C(=C\c1ccc(-c2cc(Cl)ccc2Cl)o1)C(=O)Nc1cccc2ncccc12` the “activity, negative = inhibition” value was -29.1%. In the case of `c1ccc(-c2ccccn2)nc1`, the “activity, negative = inhibition” value is reported as -8.26%. For `CCOC(=O)N1CCN(/[N+]([O-])=N/Oc2ccc([N+](=O)[O-])cc2[N+](=O)[O-])CC1`, the “activity, negative = inhibition” value was -4.55%. For `Clc1ccc(N2CCN(Cc3c[nH]c4ncccc34)CC2)cc1`, the “activity, negative = inhibition” value was -13.3%. For `N[C@@H](CC(=O)O)C(=O)O`, the “activity, negative = inhibition” value was -5.47%. In the case of `CCCCC#Cc1nc(NC)c2ncn([C@@H]3O[C@H](CO)[C@@H](O)[C@H]3O)c2n1`, the “activity, negative = inhibition” value is reported as -16.3%. With `CN(C)c1nc(N)c(C(=O)N=C(N)N)nc1Cl` the “activity, negative = inhibition” value was -2.46%. In the case of `CC(C)NCC(O)COc1cccc2ccccc12` (stereo unspecified), the “activity, negative = inhibition” value is reported as -26.5%. In the case of `COc1cc(SC)ccc1C(=O)N1CCC(Cc2ccccc2)CC1`, the “activity, negative = inhibition” value is reported as -14.2%. For `O=c1[nH]c2cc(C(F)(F)F)ccc2n1-c1cc(C(F)(F)F)ccc1O`, the “activity, negative = inhibition” value was -12.6%. With `COc1cc(OC)c(/C=C2/C(=O)Nc3ccccc32)c(OC)c1` the “activity, negative = inhibition” value was -5.44%. For `NCC1OC(O[C@H]2[C@H](O)[C@@H](OC3C(O)C(N)CC(N)C3OC3OC(CO)C(O)C(O)C3N)O[C@@H]2CO)C(N)C(O)C1O` (stereo partly specified), the “activity, negative = inhibition” value was -6.82%. With `C=CC(C)=C[C@@]1(C)SC(=O)C(C)=C1O` the “activity, negative = inhibition” value was 0.788%. In the case of `O=c1[nH]c2cc([N+](=O)[O-])c([N+](=O)[O-])cc2[nH]c1=O`, the “activity, negative = inhibition” value is reported as -4.85%. For `NC[C@H]1O[C@@H](n2cnc3c(N)ncnc32)[C@H](O)[C@@H]1O`, the “activity, negative = inhibition” value was -0.143%. `O=C(O)[C@@H]1C[C@H](C(=O)O)N1` was tested, and the “activity, negative = inhibition” value was 5.51%. `S=C(S)OC1CC2CC1C1CCCC21` (stereo unspecified) was tested, and the “activity, negative = inhibition” value was -15.9%. In the case of `C=CC(N)CCC(=O)O` (stereo unspecified), the “activity, negative = inhibition” value is reported as -3.05%. In the case of `CC(C)NC[C@H](O)COc1cccc2[nH]ccc12`, the “activity, negative = inhibition” value is reported as -0.901%. `C#CCN1C(C)=C(C(=O)OC)C(c2cccc([N+](=O)[O-])c2)C(C(=O)OCC)=C1C` (stereo unspecified) was tested, and the “activity, negative = inhibition” value was -18.5%. `CC(=O)SCC[N+](C)(C)C` was tested, and the “activity, negative = inhibition” value was -3.44%. With `Nc1ncnc2c1c(I)cn2[C@@H]1C[C@H](N)[C@@H](O)[C@H]1O` the “activity, negative = inhibition” value was -16%. With `CCCCCCCCCCCCCCCCCC(=O)NCC(COP(=O)([O-])OCC[N+](C)(C)C)OCC` (stereo unspecified) the “activity, negative = inhibition” value was -7.39%.
